In PubChem BioAssay (Tox21):
Active and inactive are the calls of the source. Calls come from the whole dose curve; as a rule, active = well fitted cell-killing curve with a large enough effect in the repeat runs; inconclusive = weak or mixed curves, or effect the other way; inactive = flat fitted curve, though single readings scatter.

Test: qHTS assay to identify small molecule HDAC inhibitors - cell viability counter screen (AID 1259365); note: nearly all actives have a fitted effect of over 50% in size
Conditions: HCT-116 viability, CellTiter-Glo ATP luminescence, 2 h; series mostly up to 92.4 µM; activity change, negative = cytotoxicity: at the top concentration
Procedure, shortened: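 HCT-116 wild-type, overnight attachment; 2hr drug exposure, 37C; CellTiter-Glo luminescent ATP readout after 30min RT.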
% is set by controls: 0 for no effect and ±100 for the full control effect.

Row | Compound | activity change, negative = cytotoxicity
1 | CCCCCCCCCCCCCCCC(=O)NCCO | -1.17% [at 42.5 µM] (inactive)
2 | C=COCCOCCOC=C | 0.901% (inactive)
3 | C=C(C)[C@@H]1CC[C@@H](C)C[C@@H]1O | 1.54% (inactive)
4 | O=C(O)CCNC(=O)c1ccccc1 | 5.04% [at 42.5 µM] (inactive)
5 | CCOC(=O)C(=O)c1csc(NC=O)n1 | 0.387% [at 42.5 µM] (inactive)
6 | CCC(CO)CO | 7.4% (inactive)
7 | Nc1nc(=O)n([C@@H]2O[C@H](CO)[C@@H](O)[C@@H]2F)cc1I | 4.4% [at 42.5 µM] (inactive)
8 | COc1ccc(N=Nc2cc(C)c(N=Nc3ccc(S(=O)(=O)O)cc3)cc2OC)cc1 | -22.3% (inactive)
9 | OC(CCN1CCCCC1)(c1ccccc1)c1ccccc1 | -3.12% [at 42.5 µM] (inactive)
10 | Cc1nc(C)nc(N2C[C@@H](C)N(c3ccnc([C@@H](C)O)n3)[C@@H](C)C2)n1 | 1.16% [at 42.5 µM] (inactive)
11 | COc1ccc(NS(=O)(=O)c2ccc(N)cc2)nn1 | 3.38% [at 42.5 µM] (inactive)
12 | O=C(CN1CCN(Cc2ccc3c(c2)OCO3)CC1)N1c2ccccc2Sc2ccccc21 | -1.19% [at 42.5 µM] (inactive)
13 | NS(=O)(=O)c1ccc(Cl)c(S(N)(=O)=O)c1 | 5.28% [at 42.5 µM] (inactive)
14 | C1=C\CC/C=C\CC/1 | 6.02% (inactive)
15 | CCCCCC1CCCC(=O)O1 (centres undefined) | -0.48% (inactive)
16 | C=C(C)C(=O)OC1CC(C)CC(C)(C)C1 (centres undefined) | -4.95% (inactive)
17 | C=C[C@@H](C)CCC=C(C)C | 1.75% (inactive)
18 | CCN(CC)C(=O)C1CN2CCc3cc(OC)c(OC)cc3C2CC1OC(C)=O (centres undefined) | 0.416% [at 42.5 µM] (inactive)
19 | O=C(Oc1ccccc1C(=O)O)c1ccccc1O | -1.05% [at 42.5 µM] (inactive)
20 | NC(=O)NNC(N)=O | 0.864% (inactive)
21 | C=CCCCCCCCCCCC | 4.34% [at 8.39 µM] (inactive)
22 | CCCCC(C)C(=O)O (centres undefined) | 1.55% (inactive)
23 | CCCCCCCCCCCCCCCCCCN(C)C | -0.63% [at 42.5 µM] (inactive)
24 | COc1cc2c3cc1Oc1cc(ccc1O)C[C@@H]1c4c(cc(OC)c(O)c4Oc4ccc(cc4)C[C@@H]3N(C)CC2)CC[N+]1(C)C | 0.48% [at 42.5 µM] (inactive)
